Experimental data: PubChem BioAssay (NCATS)
Inconclusive results are not listed. Unmarked numbers belong to inactive results. Calls follow the shape of the dose curve; as a rule, active = well fitted cell-killing curve with a large enough effect; inconclusive = small, poorly fitted or top-dose-only effect; inactive = flat fitted curve, though single readings scatter.

Assay: qHTS of pediatric cancer cell lines to identify multiple opportunities for drug repurposing: Primary screen for RD cells (AID 1347104);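 also: plate controls were DMSO for no effect and bortezomib for full effect; nearly all actives have a fitted effect of over 55% in size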
Conditions: RD rhabdomyosarcoma viability, CellTiter-Glo luminescence, 48 h; series mostly up to 46 µM; activity change, negative = cytotoxic: at the top concentration
In short: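 Phenotypic viability qHTS, 48 h compound exposure, CellTiter-Glo luminescence read-out; multi-concentration dosing so that potency and efficacy derive directly from the primary screen's curves.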

Structure (SMILES)	activity change, negative = cytotoxic
Cc1onc(-c2c(Cl)cccc2Cl)c1C(=O)Cl	13.4%
CCOC(=O)Oc1ccc(CCNC(=O)[C@H](CCSC)NC(C)=O)cc1OC(=O)OCC	11.4%
O=[N+]([O-])c1nccn1CO[C@@H](CO)[C@H](O)CO	-1.8%
NS(=O)(=O)c1ccc(N2CCCCS2(=O)=O)cc1	7.95%
O=C(O)CCC(=O)OC[C@@H](NC(=O)C(Cl)Cl)[C@H](O)c1ccc([N+](=O)[O-])cc1	12.9%
CC(=O)c1ccc(O)c(C(N)=O)c1	15.9%
O=C1c2ccccc2CCc2ccccc21	5.47%
CCOC(=O)c1ccc(NC(=O)CN2CCCCC2)cc1	6.22%
Cc1c(F)cc2c(=O)c(C(=O)O)cn3c2c1CCC3C (stereo not given)	6.79%
CC(C)(C)NCC(O)COc1ccccc1OCC1CCCO1 (stereo not given)	2.6%
Cc1ccc(O)cc1	9.07%
CCCCC(CC)CNC(=O)CC(C)OC(=O)CCC(=O)O (stereo not given)	6.95%
CCN(CC)CC(=O)OCC(=O)[C@@]1(O)CC[C@H]2[C@@H]3CCC4=CC(=O)CC[C@]4(C)[C@H]3[C@@H](O)C[C@@]21C	18%
OCCCc1ccccc1	20.7%
O=C(CCCCC(=O)Nc1c(I)cc(I)c(C(=O)O)c1I)Nc1c(I)cc(I)c(C(=O)O)c1I	23.1%
Cc1cccc(OCC(O)CNC(C)(C)C)c1C (stereo not given)	-8.79%
Cc1ccc(C(=O)C(=O)O)cc1C	4.62%
CC(=O)Nc1c(I)c(NC(C)=O)c(I)c(C(=O)O)c1I	4.5%
CC(C)(Oc1ccc(Cl)cc1)C(=O)OCCCOC(=O)C(C)(C)Oc1ccc(Cl)cc1	4.12%
O=C(CO)[C@@H](O)[C@H](O)[C@@H](O)CO	2.72%
